SMARCA2 activ: SMARCA2 function activation, primary screen; MG213 cells, MMTV-luciferase reporter, dexamethasone, overnight; activation, % at 9.1 µM; 370,000 tested, 1% active; AID 652017; in the data active means activation above about 7.8%;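 further: 0% = vehicle wells and 100% = reference activator wells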
ssDAF12 agonist: S. stercoralis DAF-12 activation, primary screen; HEK293 ssDAF-12/GRIP1 lit1-tk-luc reporter, luminescence; % of 3 µM dafachronic acid response; activation, % at 6.8 µM; 370,000 tested, 1% active; AID 652126;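 active means activation above the mean over all tested compounds plus 3 SD, cut at about 0.9% in these data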;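 further: 0% = DMSO-only wells and 100% = 3 µM delta7-dafachronic acid wells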
DAX1 inh-1: DAX1 (NR0B1) inhibition, primary screen | HEK293T StAR-luciferase reporter, SF-1/DAX-1 repression relief | inhibition, % at 6.8 µM | 370,000 tested, 1.1% active | AID 652010;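 active means inhibition above the mean over all tested compounds plus 3 SD, cut at about 3.6% in these data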;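 further: 0% = DAX-1 cells with DMSO and 100% = cells lacking DAX-1 with DMSO; higher inhibition means more luminescence from relief of DAX-1 repression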
hgDAF12 agonist: agonists of H. glycines DAF-12 nuclear receptor; AID 687014; 370,000 tested, 1.8% active; HEK293 GAL4-hgDAF12 UAS-luciferase reporter, agonist luminescence; normalized to butyrate control; activation, % at 6.8 µM;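 active means activation above a cutoff set at the mean of all screened compounds plus 3 SD, cut at about 10% in these data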;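 further: 0% = DMSO wells and 100% = sodium butyrate wells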
hcDAF12 agonist: activators of H. contortus DAF-12 nuclear receptor; HEK293 hcDAF-12 lit1-tk-luc reporter, luminescence; 0% DMSO, 100% Δ7-dafachronic acid; activation, % at 6.8 µM; 370,000 tested, 1.4% active; AID 652067;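 active means activation above the mean of all tested compounds plus 3 SD, cut at about 5.5% in these data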;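 further: 100% = response to 3 µM Δ7-dafachronic acid high control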
DAX1 inh-2: inhibitors of human orphan nuclear receptor DAX1 (NR0B1) | P51843 | HEK293 Gal4-DAX1 luciferase reporter, luminescence | inhibition, % at 6.75 µM | 340,000 tested, 0.99% active | AID 504766;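 active means inhibition above the mean over all tested compounds plus 3 SD, cut at about 4.2% in these data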;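 further: 0% = DAX1-transfected cells with DMSO and 100% = empty-vector control cells with DMSO; inhibition shows as a rise in luminescence from relieved DAX1 repression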
Target sequence (P51843 207-470 limits assumed): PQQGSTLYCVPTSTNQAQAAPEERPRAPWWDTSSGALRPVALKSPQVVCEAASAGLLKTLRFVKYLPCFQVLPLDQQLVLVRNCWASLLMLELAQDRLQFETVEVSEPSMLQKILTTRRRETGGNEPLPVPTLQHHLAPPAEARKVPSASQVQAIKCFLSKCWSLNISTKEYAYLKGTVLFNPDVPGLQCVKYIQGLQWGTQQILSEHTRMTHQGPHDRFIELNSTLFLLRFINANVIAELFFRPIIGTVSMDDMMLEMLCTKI
* marks the source's active call; other numbers are inactive results; / = not tested or not shown. Hits are enriched below; roughly 4.8% of the tested compounds scored in any of these assays.

SMILES | SMARCA2 activ | ssDAF12 agonist | DAX1 inh-1 | hgDAF12 agonist | hcDAF12 agonist | DAX1 inh-2
CCN1CCCC1CN(Cc1cc2cc(C)ccc2[nH]c1=O)C(=O)Nc1ccccc1OC (stereo not drawn) | 1.9 | -0.8 | 4.0* | 0.8 | 2.8 | -0.5
COc1ccc2oc(C(=O)NC(C)(C)C)c(C)c2c1 | 6.9 | -1.1 | 2.7 | 12.6* | 0.9 | 1.6
O=C(NCc1ccc(Cl)cc1)O[C@H]1CC[C@@]23CCCN2C(=O)CCC[C@H]3C1 | / | -1.7 | / | 1.4 | -1.2 | /
CC1(C)CC(=O)C2=C(C1)OC(N)=C(C#N)[C@@H]2c1ccccc1[N+](=O)[O-] | -4.8 | 1.5* | -0.3 | 4.1 | 1.9 | 0.3
Cc1nc2sc(-c3ccccc3)cc2c(=O)n1/N=C/N(C)C | 4.8 | 0.9* | 2.6 | 10.6* | 2.5 | 2.3
CCSc1nnc(NC(=O)c2ccc3ccccc3n2)s1 | 5.3 | 1.0* | 0.6 | 4.4 | 6.3* | 1.3
NS(=O)(=O)c1ccc(NC(=O)COC(=O)CCCN2C(=O)c3cccc4cccc(c34)C2=O)cc1 | 3.9 | -0.5 | 0.2 | -0.2 | -0.8 | -0.8
Cc1nc(NC(=S)NC(=O)COc2ccc(Cl)cc2)ccc1Br | -0.6 | -0.8 | -0.5 | 2.0 | 0.2 | 6.0*
Cc1cc2ncc(-c3ccc(Cl)cc3)c(N)n2n1 | 3.0 | -0.3 | 4.0* | 7.6 | 0.3 | 0.8
COc1ccc(CN(CCN2CCOCC2)C(=O)c2ccc(F)cc2F)cc1OC | -3.6 | -1.3 | 0.1 | 2.3 | -1.0 | /
CCOC(=O)c1sc(NC(=O)CN2CCN(c3ccccc3)CC2)nc1C | 1.6 | -1.0 | 0.0 | 2.7 | 0.0 | 0.1
CCN(CC1COc2ccccc2O1)C(=S)Nc1ccc(F)cc1 (stereo not drawn) | -2.2 | -0.1 | -1.1 | -1.0 | -1.3 | 0.1
Cc1ccc(Nc2c(-c3ccc(C)o3)nc3cnccn23)cc1 | 7.3 | -1.1 | 2.4 | 11.6* | 1.9 | 1.9
COc1ccccc1-c1nc(-c2ccc(Br)cc2)no1 | 4.5 | 1.5* | 1.4 | 9.3 | 5.8* | 2.4
Cc1cc(N2CCC(C)CC2)n2ncc(-c3ccccc3)c2n1 | -3.3 | -1.6 | -0.3 | -4.4 | 0.1 | 1.8
O=C(/C=C/Nc1ccc(F)cc1)c1ccco1 | 6.2 | -0.8 | 2.7 | 6.6 | 4.0 | 2.8
O=C(Nc1ccc(Cl)cn1)c1ccc(Oc2ccccc2)cc1 | 1.0 | -0.5 | 1.5 | 12.8* | 3.6 | 1.0
O=C1C2CCCN2C(c2ccc(F)c(F)c2)N1c1cccc(Cl)c1 (stereo not drawn) | -0.8 | -0.9 | -0.8 | 0.4 | -1.4 | 4.4*
O=C(c1ccccc1)c1cc(F)c(N2CCOCC2)cc1Cl | 1.3 | -0.8 | -1.1 | 2.0 | -2.7 | -0.7
CC(C)C[C@H]1CN(CCCC[C@H]2CNC(=O)C(=O)N2Cc2ccccc2)C(=O)C(=O)N1CC1CCCCC1 | 1.1 | -1.1 | -0.1 | -2.9 | -1.5 | /
CCCC(=O)Nc1ccc2oc(-c3ccncc3)nc2c1 | 2.4 | -1.3 | -0.1 | -0.5 | 0.0 | 0.8
O=S(=O)(Cc1nc2ccccc2s1)c1ccccc1 | 5.4 | -0.3 | 3.3 | 10.7* | 3.8 | 1.3
COc1ccc(C(=O)NCc2ccco2)cc1S(=O)(=O)NC1CC1 | 2.2 | -0.7 | 0.0 | 3.6 | 0.4 | 0.4
C=CCc1c(C)nc2c(-c3ccccc3)cnn2c1N1CCOCC1 | 3.7 | 0.0 | 2.7 | 10.4 | 5.6* | 4.0
CC(=O)Oc1cc(O)c2c(=O)c(OC(C)=O)c(-c3ccc(OC(C)=O)c(OC(C)=O)c3)oc2c1 | / | / | / | / | / | 4.5*
SMILES | SMARCA2 activ | ssDAF12 agonist | DAX1 inh-1 | hgDAF12 agonist | hcDAF12 agonist | DAX1 inh-2
COC(=O)CSc1nc2nc(C)c(Br)cc2[nH]1 | 0.2 | -1.3 | 0.1 | 2.6 | 0.0 | -0.1
O=C(C1CCCCC1)N1C[C@@H](O)[C@H](n2cc(C3CC3)nn2)C[C@@H]1c1ccc(Cl)cc1 | -4.7 | -1.2 | -0.3 | 3.3 | 4.0 | 0.6
O=C(CSc1nnc(-c2ccc(O)cc2)n1Cc1ccco1)c1ccccc1 | 1.4 | -0.9 | -0.4 | -2.3 | -1.7 | -0.9
CCOC(=O)C(=O)N(C)c1c(CC)nc2c(OCc3ccccc3)cccn12 | -3.1 | -1.0 | 0.9 | 0.3 | -0.5 | /
O=C(Cn1nc(-c2ccccc2)c2ccccc21)Oc1ccccc1 | / | -1.4 | / | -2.6 | -0.4 | /
Cc1ccc(NC(=O)c2cnn(-c3ccccc3)c2C)cc1 | 2.5 | 1.1* | 2.0 | 10.7* | 4.4 | 2.3
O=C(NCCOc1ccccc1F)c1cc(F)c(F)cc1Cl | 6.0 | 1.2* | 3.7* | 13.0* | 4.9 | 1.3
Cc1cc(=S)c2ccccc2[nH]1 | -0.8 | 1.3* | -0.8 | -2.4 | -0.4 | -0.4
Cc1cccc(C2CC(c3ccccc3)Nc3ncnn32)c1 (stereo not drawn) | -1.6 | -1.6 | 0.1 | -0.7 | -1.5 | 5.6*
CN(C)S(=O)(=O)c1cccc(NC(=O)COC(=O)c2cc3ccccc3oc2=O)c1 | 3.7 | 0.5 | 3.0 | 12.6* | 4.0 | 5.3*
COc1ccc([C@@H]2CC=C(C(=O)O)CN2S(=O)(=O)c2ccc(C)cc2)cc1OC | 1.0 | -1.1 | -0.2 | 6.6 | -2.1 | 0.1
O=C(NC1CCCc2ccccc21)C1CCN(c2c3c(nc4ncnn24)CCC3)CC1 (stereo not drawn) | 0.7 | 1.1* | 0.4 | -0.4 | -1.3 | -1.2
O=C(NC(=S)Nc1ccc(N2CCOCC2)cc1)c1cccs1 | 3.6 | 0.6 | 4.0* | 12.1* | 3.6 | 3.0
O=C1/C(=C\c2ccco2)CCC/C1=C\c1ccco1 | 15.9* | 0.0 | 0.9 | 2.4 | 4.1 | -0.5
CCOC(=O)c1c(NC(=O)CCS(=O)(=O)c2ccccc2)sc2c1CCN(C(C)C)C2 | 1.6 | -1.1 | 4.0* | -0.3 | 1.7 | -0.5
O=C(Nc1ccc(N2CCCC2)cc1)c1cccc(Cl)c1 | 3.6 | 0.2 | 3.0 | 12.4* | 6.0* | 1.5
O=C(c1ccc(N2CCOCC2)c([N+](=O)[O-])c1)N1CCN(Cc2ccccc2)CC1 | 0.3 | -1.2 | 0.1 | -0.5 | -2.2 | 0.5
CCc1cc2cc(C(=O)Nc3ccc(F)cc3)sc2s1 | 0.1 | -0.9 | 0.7 | 1.8 | -0.6 | -0.7
Cc1ccc(S(=O)(=O)NC2CCCC2)cc1C(N)=O | 0.5 | -1.4 | -0.5 | 0.2 | -0.2 | 0.6
Cc1ccc(C)n1-c1ccc(-n2cnnn2)cc1 | -0.2 | -1.1 | -0.1 | 1.0 | 0.2 | 0.6
CCCc1ccc(Oc2cc(Cl)nc(N)n2)cc1 | 0.7 | -1.5 | 0.6 | 3.1 | 0.9 | 2.0
O=c1c2ccccc2cnn1Cc1n[nH]c(=S)n1-c1ccc(Cl)cc1 | 1.5 | -0.9 | -0.4 | 0.0 | -1.4 | 0.7
COC(=O)c1ccc(NS(=O)(=O)c2cc3c4c(c2)CCC(=O)N4CCC3)cc1 | -3.2 | -0.9 | 0.8 | -4.1 | -1.7 | 0.1

Screening results from PubChem.
